The text below walks through data of PubChem BioAssay (EPA / NIEHS).

A structure can be active in one record and inactive in another. Calls of active or inactive are those of the source. The calls were made as follows: active = hit-call score of the fitted dose curve at least 0.9, where 1 is the maximum; inactive = score below 0.9.

In the experiment the target is Heat shock factor protein 1 (Homo sapiens) (UniProt Q00613). The experiment is described as follows: ATG_HSE_CIS: Attagene CIS-FACTORIAL HepG2 Assay for human Heat Shock Transcription Factor 1 (HSE) (AID 2282953). The following applies: HepG2 HSE cis-reporter, Attagene RNA transcription; actives raise or lower the signal. As for the experimental part: ATG_CIS is a cell-based, multiplexed-readout assay that uses HepG2, a human liver cell line, with measurements taken at 24 hours after chemical dosing in a 24-well plate.ATG_HSE_CIS is one of 52 assay component(s) measured or calculated from the ATG_CIS assay. It is designed to make measurements of mRNA induction, a form of inducible reporter, as detected with fluorescence intensity signals by Reverse transcription polymerase chain reaction (RT-PCR) and Capillary electrophoresis technology.Data from the assay component ATG_HSE_CIS was analyzed into 1 assay endpoint. This assay endpoint, ATG_HSE_CIS, was analyzed with bidirectional fitting relative to DMSO as the negative control and baseline of activity. Using a type of inducible reporter, measures of mRNA for gain or loss-of-signal activity can be used to understand the reporter gene at the transcription factor-level as they relate to the gene HSF1. Furthermore, this assay endpoint can be referred to as a primary readout, because this assay has produced multiple assay endpoints where this one serves a reporter gene function. To generalize the intended target to other relatable targets, this assay endpoint is annotated to the dna binding intended target family, where the subfamily is heat shock protein.
Sequence of Heat shock factor protein 1 (Homo sapiens) (Q00613 whole entry, looked up): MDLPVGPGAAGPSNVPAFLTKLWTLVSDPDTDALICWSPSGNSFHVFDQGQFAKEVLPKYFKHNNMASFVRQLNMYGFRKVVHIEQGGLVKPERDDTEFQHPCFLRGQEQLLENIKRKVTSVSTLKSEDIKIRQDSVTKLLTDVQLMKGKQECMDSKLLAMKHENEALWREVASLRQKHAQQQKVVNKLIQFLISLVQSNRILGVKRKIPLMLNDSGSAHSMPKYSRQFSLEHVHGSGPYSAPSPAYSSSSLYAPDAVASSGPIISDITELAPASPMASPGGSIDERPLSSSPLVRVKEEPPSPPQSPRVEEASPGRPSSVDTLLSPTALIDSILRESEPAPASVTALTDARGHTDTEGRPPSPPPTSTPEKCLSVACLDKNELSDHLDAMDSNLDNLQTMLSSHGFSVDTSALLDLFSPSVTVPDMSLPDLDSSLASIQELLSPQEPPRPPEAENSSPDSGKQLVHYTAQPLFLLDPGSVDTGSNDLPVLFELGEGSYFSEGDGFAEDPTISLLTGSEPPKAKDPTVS
Human liver HepG2 cells are transiently transfected with multiple reporter transcription units (MRTUs) in 6-well plates using FuGene 6 reagent (Roche; 3 ml FuGene/1 mg DNA). The MRTU constructs are regulated by a cis-regulating element (promoter). […] A major difference between the CIS and TRANS system is that in CIS activities of endogenous TFs are measured, whereas the TRANS assay evaluates changes in activities of exogenous, chimeric NR-Gal4 proteins. […] At the end of 24 hour incubation, total RNA was isolated using TriZol reagent (Invitrogen). The isolated RNA is then reverse-transcribed using oligo(dT) primer and Mo-MLV reverse transcriptase (Invitrogen) with DNAse I (Ambion) treatment for 30 min. The one-tenth of the produced cDNA was amplified by PCR using Taq DNA polymerase (Invitrogen) and two reporter sequence-specific primers. The PCR products were fluorescently labeled by primer extension with 6-arboxyfluorescein (6-FAM) 5'-labeled reporter sequence-specific primer (2 min at 95 C, 20 s at 68 C and 10 min at 72 C) and these products were digested with 5U of HpaI (New England Biolabs) for 2h at 37 C. The fragments were purified using Qiaquick PCR columns (Qiagen), analyzed on an ABI 3130xL genetic analyzer (Applied Biosystems) with peak positions identified by using a set of X-rhodamine (ROX)-labeled MapMarker1000 molecular weight standards (BioVentures). The raw capillary electrophoresis data was processed using Attagraph software (Attagene).
Turning to `O=C(O)C(F)(OC(F)(F)C(F)(F)C(F)(F)F)C(F)(F)F` (stereo not given), the call was inactive.

For the compound `CC(C)CBr`, the compound was called inactive.

As for `CCOP(=S)(OCC)SCSCC`, the result was inactive.

As for `CN(C)C(=O)Cl`, the compound was called inactive.

Regarding `CC(C)(C)N(NC(=O)c1ccc(Cl)cc1)C(=O)c1ccccc1`, the outcome was inactive.

With `O=[N+]([O-])c1ccc(Cl)c(Cl)c1`, the compound was called inactive.

Take `COP(N)(=S)OC`: the call was inactive.

For the compound `O=C(O)C1C(C(=O)O)C2(Cl)C(Cl)=C(Cl)C1(Cl)C2(Cl)Cl` (stereo not given), the result was inactive.

For the compound `CCCCOCC1CO1` (stereo not given), the call was inactive.

For the compound `C/C(=N\NC(=O)Nc1cc(F)cc(F)c1)c1ncccc1C(=O)O`, the outcome was inactive.

Consider `CCCCC(CC)COC(=O)c1c(Br)c(Br)c(Br)c(Br)c1C(=O)OCC(CC)CCCC` (stereo not given), for which the result was inactive.

Usually AC50 stands for the midpoint of the concentration-response curve, whichever way the signal moves. For `O=c1ssc(Cl)c1Cl`, the AC50 was 61.2 µM (active).

For the compound `Cc1ccc(N)cc1N`, the call was inactive.

For `O=S(=O)(c1ccc(O)cc1)c1ccc(O)cc1`, the call was inactive.

As for `OCC1CO1` (stereo not given), the outcome was inactive.

With `c1cc2c3c(cccc3c1)CC2`, the outcome was inactive.

As for `O=c1[nH]c2ccccc2c(=O)o1`, the result was inactive.

Regarding `Nc1ccc(Cl)cc1`, the compound was called inactive.

For `CCCCN(CC)C(=O)SCCC`, the result was inactive.

In the case of `Nc1ccc(Sc2ccc(N)cc2)cc1`, the outcome was inactive.

Turning to `Cc1ccc(O)cc1C`, the compound was classed as inactive.

Consider `Oc1ccc(I)cc1`, for which the result was inactive.

For the compound `ClC(Cl)=C(c1ccc(Cl)cc1)c1ccccc1Cl`, the AC50 is 41.7 µM (active).

On to `OCC(F)(F)OC(F)(F)C(F)(F)OC(F)(F)C(F)(F)OC(F)(F)F`, for which the result was inactive and the AC50 was 75.6 µM (active).

With `Nc1ccc2ccccc2c1`, the result was inactive.

On to `N#Cc1ccc(O)cc1`, for which the compound was classed as inactive.

Regarding `c1ccc2c(c1)sc1ccccc12`, the outcome was inactive.

For `Cc1cc(C)c(C(=O)P(=O)(c2ccccc2)c2ccccc2)c(C)c1`, the AC50 is 62.5 µM (active).

`NC(=O)C(F)(F)C(F)(F)F`: the outcome was inactive.

Regarding `CCCN(CCC)c1c([N+](=O)[O-])cc(C(C)C)cc1[N+](=O)[O-]`, the call was inactive.

For `CCOC(=O)c1ccccc1N`, the result was inactive.

Take `O=S(=O)(F)C(F)(F)C(F)(F)C(F)(F)C(F)(F)C(F)(F)C(F)(F)C(F)(F)C(F)(F)F`: the compound was classed as inactive.

For `FC(F)(F)c1ccc(Cl)cc1`, the result was inactive.

As for `c1ccc2c(c1)Nc1ccccc1S2`, the compound was called inactive.

On to `FC(F)(F)C(F)(C(F)(F)F)C(F)(F)C(F)(F)CC1CO1` (stereo not given), for which the result was inactive.

Turning to `CCCCN(CCCC)SN(C)C(=O)Oc1cccc2c1OC(C)(C)C2`, the outcome was inactive.

Take `OCC(F)(F)OC(F)(F)C(F)(F)OC(F)(F)CO`: the compound was called inactive.

Regarding `CC(Cl)CN(C)C` (stereo not given), the call was inactive.

Take `CCCCN(CCCC)N=O`: the outcome was inactive.
